In PubChem BioAssay (NCI):
Several values for one entry are separate records, joined by “and”; a condition that tells them apart may be missing. Equal entries are not always repeated. Compounds without any hit were thinned out: in the full panel of roughly 83,000, 20% have a hit.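 Each cell line was grown in a 96-well plate and treated with one concentration of compound for 48 hours. Values below 10 were considered active.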 Activity calls are given as the source filed them.

Assays:
Test in all cases: NCI-60 one-dose screen, 48 h (100 = growth as untreated, 0 = no growth, -100 = all killed)
Conditions in all cases: 10 µM unless noted
HCT-15 colon = test system: HCT-15 colon
HT29 colon = test system: HT29 colon
SNB-75 CNS = test system: SNB-75 CNS
SNB-19 CNS = test system: SNB-19 CNS
U251 CNS = test system: U251 CNS
PC-3 prostate = test system: PC-3 prostate
SK-MEL-5 melanoma = test system: SK-MEL-5 melanoma
UACC-62 melanoma = test system: UACC-62 melanoma
LOX IMVI melanoma = test system: LOX IMVI melanoma
SK-MEL-28 melanoma = test system: SK-MEL-28 melanoma

Measured: growth

O=Nc1ccccc1N=O
inactive: HCT-15 colon 51.4% | HT29 colon 81.6% | SNB-75 CNS 46.6% | SNB-19 CNS 88.6% | U251 CNS 78.3% | PC-3 prostate 83.9% | SK-MEL-5 melanoma 87.2% | UACC-62 melanoma 71.2% | LOX IMVI melanoma 60% | SK-MEL-28 melanoma 92.9%

Nc1nc(N)c2c(ccc3c2ccn3Cc2cccc([N+](=O)[O-])c2)n1
active: HCT-15 colon -84.6% | HT29 colon -60% | SNB-75 CNS -89.8% | SNB-19 CNS -92.2% | U251 CNS -87.9% | PC-3 prostate -54.1% | SK-MEL-5 melanoma -98% | UACC-62 melanoma -94.8% | LOX IMVI melanoma -83.4% | SK-MEL-28 melanoma -97.1%

CCCCCCC(C)c1ccccc1O (stereo not given) (tested in a mixture with another compound)
inactive: HCT-15 colon 105% | HT29 colon 113% | SNB-75 CNS 128% | SNB-19 CNS 106% | U251 CNS 104% | PC-3 prostate 94.8% | SK-MEL-5 melanoma 111% | UACC-62 melanoma 99.6% | LOX IMVI melanoma 95.8% | SK-MEL-28 melanoma 111%

CCC1OC(OC)C=CC1=O (stereo not given)
inactive: HCT-15 colon 109% | HT29 colon 113% | SNB-75 CNS 95% | SNB-19 CNS 91.5% | U251 CNS 113% | PC-3 prostate 97.1% | SK-MEL-5 melanoma 103% | UACC-62 melanoma 85% | LOX IMVI melanoma 103% | SK-MEL-28 melanoma 106%

Nc1ccc(SSc2ccc(N)cc2)cc1
inactive: HCT-15 colon 88.6% | HT29 colon 112% | SNB-75 CNS 102% | SNB-19 CNS 109% | U251 CNS 76% | PC-3 prostate 84.8% | SK-MEL-5 melanoma 89.6% | UACC-62 melanoma 91.1% | LOX IMVI melanoma 79.6% | SK-MEL-28 melanoma 114%

O=C1c2cccnc2-c2nccc3c2c1nc1cc(Br)ccc13
active: HCT-15 colon -49.5% and -71.3% | HT29 colon -35% and -75.9% | SNB-75 CNS 9.53% and -98.7% | SNB-19 CNS -49.7% and -79% | U251 CNS -75% and -97.8% | PC-3 prostate -43.2% and -86.6% | SK-MEL-5 melanoma -97% and -95.4% | UACC-62 melanoma -95.1% and -74.6% | LOX IMVI melanoma -45.9% and -71.1% | SK-MEL-28 melanoma -67.5% and -74.4%

C[N+](C)=c1ccc2nc3c(cc(NCCCNc4cc5oc6cc(=[N+](C)C)ccc-6nc5c5ccccc45)c4ccccc43)oc-2c1
active: HCT-15 colon -29.2% | HT29 colon -32.5% | SNB-19 CNS -24.6% | U251 CNS -20.1% | PC-3 prostate 6.83% | SK-MEL-5 melanoma -96.3% | LOX IMVI melanoma -45.5%
inactive: SNB-75 CNS 39.6% | UACC-62 melanoma 43.3% | SK-MEL-28 melanoma 64.8%

O=C(Nc1ccccc1)Oc1c(Cl)c(Cl)c(Cl)c(Cl)c1Cl
inactive: HCT-15 colon 102% and 99.8% | HT29 colon 104% and 96.6% | SNB-75 CNS 93.1% and 77.4% | SNB-19 CNS 93.5% and 100% | U251 CNS 99% and 100% | PC-3 prostate 95.6% and 93.6% | SK-MEL-5 melanoma 101% and 96.1% | UACC-62 melanoma 88.8% and 89.5% | LOX IMVI melanoma 99% and 93.1% | SK-MEL-28 melanoma 119% and 101%

CC1(C)CC([P+](c2ccccc2)(c2ccccc2)c2ccccc2)=NN1
inactive: HCT-15 colon 94.3% | HT29 colon 24.9% | SNB-75 CNS 34.3% | SNB-19 CNS 44.5% | U251 CNS 25.5% | PC-3 prostate 29.1% | SK-MEL-5 melanoma 12.4% | UACC-62 melanoma 32.2% | LOX IMVI melanoma 43.1% | SK-MEL-28 melanoma 67.9%

CC1=CC(O)C2CC1C2(C)C (stereo not given)
inactive: HCT-15 colon 104% and 112% | HT29 colon 88.2% and 98.1% | SNB-75 CNS 84.6% and 95.3% | SNB-19 CNS 103% and 116% | U251 CNS 100% and 110% | PC-3 prostate 94.9% and 86.4% | SK-MEL-5 melanoma 103% and 104% | UACC-62 melanoma 101% and 105% | LOX IMVI melanoma 98% and 105% | SK-MEL-28 melanoma 107% and 115%

CN=C(N)N/N=C(\C)c1ccc2c(c1)Cc1cc(/C(C)=N/NC(N)=NC)ccc1-2
active: HCT-15 colon 2.4% | HT29 colon -49.7% | SNB-75 CNS -46.5% | SNB-19 CNS -43.6% | U251 CNS -78.9% | SK-MEL-5 melanoma -89.9% | UACC-62 melanoma -78.3% | LOX IMVI melanoma -49.3% | SK-MEL-28 melanoma -64.7%
inactive: PC-3 prostate 15.9%

CCCCCCCCCCCCCCCC[N+](C)(CCO)Cc1cnc[nH]1 (stereo not given)
inactive: HCT-15 colon 23.5%
active: HT29 colon -58.8% | SNB-75 CNS -86.6% | SNB-19 CNS -98.8% | U251 CNS -86.5% | PC-3 prostate -37.5% | SK-MEL-5 melanoma -99.8% | UACC-62 melanoma -76.4% | LOX IMVI melanoma -79% | SK-MEL-28 melanoma -43.2%

Oc1c(Cl)cc(Cl)c2cccnc12
inactive: HCT-15 colon 44.6% and 30.1% | HT29 colon 63% and 90.4% | SNB-75 CNS 82.6% and 46.2% | SNB-19 CNS 57.4% and 38.9% | U251 CNS 35.5% | PC-3 prostate 50.5% and 30.9% | SK-MEL-5 melanoma 33.2% and 28.1% | UACC-62 melanoma 58.2% and 49.3% | LOX IMVI melanoma 32.5% and 39.4% | SK-MEL-28 melanoma 83.2% and 65.5%

CC(C)c1ccc2nc3ccc(C(=O)NCCN4CCN(c5ccccc5)CC4)cn3c(=O)c2c1
inactive: HCT-15 colon 44.5% | HT29 colon 38.8% | SNB-75 CNS 60.4% | SNB-19 CNS 78.8% | U251 CNS 38.2% | PC-3 prostate 56.3% | UACC-62 melanoma 62% | LOX IMVI melanoma 56.1% | SK-MEL-28 melanoma 69.7%
active: SK-MEL-5 melanoma -25.3%

COC(=O)c1nc(=S)[nH]c(C(=O)OC)c1C(=O)c1ccc2ccccc2c1
inactive: HCT-15 colon 99.2% | HT29 colon 112% | SNB-75 CNS 84.5% | SNB-19 CNS 94.7% | U251 CNS 97.6% | PC-3 prostate 93.5% | SK-MEL-5 melanoma 98.9% | UACC-62 melanoma 89.4% | LOX IMVI melanoma 94.7% | SK-MEL-28 melanoma 106%

Nc1nc(N)c2nc(CNc3ccc(C(=O)NC(CCC(=O)O)C(=O)O)cc3)cnc2n1 (stereo not given)
inactive: HCT-15 colon 27% and 26% | HT29 colon 32.5% and 18.5% | SNB-75 CNS 64.3% and 41.4% | SNB-19 CNS 51% and 44.4% | U251 CNS 37.9% and 26.9% | PC-3 prostate 43.3% and 26.6% | SK-MEL-5 melanoma 24.6% and 23.9% | UACC-62 melanoma 25.3% and 24.3% | LOX IMVI melanoma 12% and 13.1% | SK-MEL-28 melanoma 67% and 96.9%

CN1c2ccccc2C(C)(C)C12C=Cc1cc(O)ccc1O2 (stereo not given)
inactive: HCT-15 colon 43.1% | HT29 colon 55.9% | SNB-75 CNS 43.1% | SNB-19 CNS 61.1% | U251 CNS 52.9% | PC-3 prostate 37.8% | SK-MEL-5 melanoma 43.2% | UACC-62 melanoma 30.2% | LOX IMVI melanoma 47.2% | SK-MEL-28 melanoma 64.5%

CC1SC(=S)N(c2ccc(Cl)cc2)C1=O (stereo not given)
inactive: HCT-15 colon 96.5% and 84.1% | HT29 colon 105% and 98.8% | SNB-75 CNS 88.8% and 83% | SNB-19 CNS 99.9% and 104% | U251 CNS 95.4% and 93.6% | PC-3 prostate 97.7% and 74.3% | SK-MEL-5 melanoma 94.6% and 93.6% | UACC-62 melanoma 82.5% and 70.1% | LOX IMVI melanoma 85.9% and 90.2% | SK-MEL-28 melanoma 210% and 104%

O=C1C2=C(Nc3cc([N+](=O)[O-])ccc3N2)OC1c1c2ccccc2cc2ccccc12 (stereo not given)
inactive: HCT-15 colon 20.5% | HT29 colon 51.4% | SNB-75 CNS 52.4% | SNB-19 CNS 40.2% | U251 CNS 31.4% | PC-3 prostate 20.5% | SK-MEL-5 melanoma 56.7% | UACC-62 melanoma 44.6% | LOX IMVI melanoma 38.1% | SK-MEL-28 melanoma 77.5%

CCN(CC)CCOc1ccc(-c2nc3cc(Cl)ccc3s2)cc1
inactive: SNB-19 CNS 40.7%
active: HCT-15 colon -71.9% | HT29 colon -100% | SNB-75 CNS -0.875% | U251 CNS -3.49% | PC-3 prostate 4.44% | SK-MEL-5 melanoma -38.5% | UACC-62 melanoma -86.9% | LOX IMVI melanoma -86.5% | SK-MEL-28 melanoma -79.7%

CN(C)C(=O)SC1=C(c2c(Cl)cccc2Cl)C(=O)c2ccccc21
active: HCT-15 colon -22.4% | HT29 colon -35.3% | LOX IMVI melanoma -48% | SK-MEL-28 melanoma -34.1%
inactive: SNB-75 CNS 49.3% | SNB-19 CNS 97.4% | U251 CNS 90% | PC-3 prostate 77% | SK-MEL-5 melanoma 40.1% | UACC-62 melanoma 26.7%

O=C1c2ccccc2C(=O)N1c1ccccc1
inactive: HCT-15 colon 105% | HT29 colon 104% | SNB-75 CNS 89.2% | SNB-19 CNS 105% | U251 CNS 93.1% | PC-3 prostate 101% | SK-MEL-5 melanoma 105% | UACC-62 melanoma 92% | LOX IMVI melanoma 104% | SK-MEL-28 melanoma 115%

C[n+]1c(/C=C/c2ccc([N+](=O)[O-])cc2)ccc2ccccc21
inactive: HCT-15 colon 98.6% | HT29 colon 104% | SNB-75 CNS 92.5% | SNB-19 CNS 108% | U251 CNS 99.6% | PC-3 prostate 90% | SK-MEL-5 melanoma 97.9% | UACC-62 melanoma 95.6% | LOX IMVI melanoma 92.3% | SK-MEL-28 melanoma 121%
